Holding throughout (assay): DAPPL (digital affinity profiling via proximity ligation, sequencing); 10 mM Tris-HCl pH 7.5, 50 mM NaCl, 1 mM DTT, 4% glycerol, room temperature, 30 min; GST-TFs on glutathione beads, 16-mer random dsDNA library, 0.1% formaldehyde crosslink after washing; high values mean tight binding
Assay [1] deals with T1, FEV (Homo sapiens, UniProt Q99581 1-238).
T1 sequence: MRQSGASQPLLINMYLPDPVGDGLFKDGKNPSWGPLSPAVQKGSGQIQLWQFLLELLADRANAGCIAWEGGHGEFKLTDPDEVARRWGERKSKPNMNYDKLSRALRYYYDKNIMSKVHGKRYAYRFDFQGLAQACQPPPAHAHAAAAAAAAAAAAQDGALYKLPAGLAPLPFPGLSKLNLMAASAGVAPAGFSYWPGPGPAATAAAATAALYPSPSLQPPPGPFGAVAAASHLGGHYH
The following applies: protein: recombinant; tags: N-terminal GST; dsDNA, one strand shown. Summed up: (§1)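 Binding signal is given per hexamer as its read frequency for a factor divided by its frequency in the tag-only sample. GST-fused human transcription factors were expressed in yeast, captured on glutathione beads, barcoded with DNA and pooled with that sample, then incubated with 200 nmole of a 16-mer random double-stranded DNA library in Tris/NaCl/DTT/glycerol buffer for 30 min at room temperature. The pools were then washed, crosslinked, proximity-ligated, amplified by PCR and sequenced on an Illumina NextSeq500.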

For assay [2], the target named is ETV5 (Homo sapiens, UniProt P41161 1-510). The following applies: protein: recombinant; tags: N-terminal GST; dsDNA, one strand shown. In short, it runs like this: as §1
The target in assay [3] is HSF1 (Homo sapiens, UniProt Q00613 1-529). The note with it: protein: recombinant; tags: N-terminal GST; chain copies: 3; dsDNA, one strand shown. Summed up: as §1
Assay [4] deals with T2, SPIC (Homo sapiens, UniProt Q8N5J4 1-248).
T2 sequence: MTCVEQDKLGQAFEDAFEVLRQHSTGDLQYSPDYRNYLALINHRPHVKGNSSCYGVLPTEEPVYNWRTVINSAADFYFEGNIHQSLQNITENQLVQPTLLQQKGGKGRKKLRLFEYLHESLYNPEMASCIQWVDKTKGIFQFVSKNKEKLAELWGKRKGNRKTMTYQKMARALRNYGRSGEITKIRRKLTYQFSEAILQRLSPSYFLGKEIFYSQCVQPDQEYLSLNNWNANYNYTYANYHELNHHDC
The note with it: protein: recombinant; tags: N-terminal GST; dsDNA, one strand shown. In short, it runs like this:
as §1

The target of assay [5] is ELF4 (Homo sapiens, UniProt Q99607 1-663). The note with it: protein: recombinant; tags: N-terminal GST; dsDNA, one strand shown. In short, it runs like this: as §1
Assay [6] has as its target T3, ELK4 (Homo sapiens, UniProt P28324-2 1-405).
T3 sequence: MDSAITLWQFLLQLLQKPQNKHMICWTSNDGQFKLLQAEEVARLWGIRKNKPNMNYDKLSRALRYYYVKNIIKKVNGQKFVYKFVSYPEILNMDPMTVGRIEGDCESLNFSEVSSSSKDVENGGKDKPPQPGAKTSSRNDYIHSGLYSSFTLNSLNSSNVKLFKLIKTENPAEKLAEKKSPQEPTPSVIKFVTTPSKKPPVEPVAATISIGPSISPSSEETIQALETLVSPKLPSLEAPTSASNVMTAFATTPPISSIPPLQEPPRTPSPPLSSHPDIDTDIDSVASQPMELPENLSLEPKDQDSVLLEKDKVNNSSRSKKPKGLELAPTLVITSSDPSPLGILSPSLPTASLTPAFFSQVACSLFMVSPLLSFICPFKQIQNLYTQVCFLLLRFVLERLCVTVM
The following applies: protein: recombinant; tags: N-terminal GST; dsDNA, one strand shown. In short, it runs like this: as §1

Assay [7] deals with T4, ETV2 (Homo sapiens, UniProt O00321 1-342).
T4 sequence: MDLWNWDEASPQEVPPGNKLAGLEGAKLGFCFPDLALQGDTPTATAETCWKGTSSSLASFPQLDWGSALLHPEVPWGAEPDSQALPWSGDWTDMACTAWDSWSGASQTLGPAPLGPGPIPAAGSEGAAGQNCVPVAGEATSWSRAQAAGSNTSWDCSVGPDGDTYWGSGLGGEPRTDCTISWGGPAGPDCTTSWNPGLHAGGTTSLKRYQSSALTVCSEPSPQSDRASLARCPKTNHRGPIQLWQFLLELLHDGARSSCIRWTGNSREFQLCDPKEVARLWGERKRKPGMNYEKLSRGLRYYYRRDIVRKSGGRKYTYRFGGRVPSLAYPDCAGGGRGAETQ
The following applies: protein: recombinant; tags: N-terminal GST; dsDNA, one strand shown. In short, it runs like this: as §1

Assay [8] has as its target T5, ELF3 (Homo sapiens, UniProt P78545 1-371).
T5 sequence: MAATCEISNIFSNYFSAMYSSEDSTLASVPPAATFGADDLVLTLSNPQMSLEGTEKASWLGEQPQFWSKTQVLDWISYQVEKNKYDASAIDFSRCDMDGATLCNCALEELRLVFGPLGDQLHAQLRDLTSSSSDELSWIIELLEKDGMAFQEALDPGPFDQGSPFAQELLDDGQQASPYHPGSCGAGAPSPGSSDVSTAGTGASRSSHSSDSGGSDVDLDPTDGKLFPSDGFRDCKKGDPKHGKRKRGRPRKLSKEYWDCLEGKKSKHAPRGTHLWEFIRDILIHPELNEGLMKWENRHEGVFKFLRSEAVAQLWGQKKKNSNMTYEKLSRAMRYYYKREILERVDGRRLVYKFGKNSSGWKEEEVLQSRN
The following applies: protein: recombinant; tags: N-terminal GST; dsDNA, one strand shown. In short, it runs like this: as §1

Assay [9] addresses CRX (Homo sapiens, UniProt O43186 1-299). The note with it: protein: recombinant; tags: N-terminal GST; dsDNA, one strand shown. Summed up: as §1
In assay [10] the target is ETV1 (Homo sapiens, UniProt P50549 1-477). The note with it: protein: recombinant; tags: N-terminal GST; dsDNA, one strand shown. Summed up:
as §1

In assay [11] the target is T6, ERF (Homo sapiens, UniProt P50548 1-548).
T6 sequence: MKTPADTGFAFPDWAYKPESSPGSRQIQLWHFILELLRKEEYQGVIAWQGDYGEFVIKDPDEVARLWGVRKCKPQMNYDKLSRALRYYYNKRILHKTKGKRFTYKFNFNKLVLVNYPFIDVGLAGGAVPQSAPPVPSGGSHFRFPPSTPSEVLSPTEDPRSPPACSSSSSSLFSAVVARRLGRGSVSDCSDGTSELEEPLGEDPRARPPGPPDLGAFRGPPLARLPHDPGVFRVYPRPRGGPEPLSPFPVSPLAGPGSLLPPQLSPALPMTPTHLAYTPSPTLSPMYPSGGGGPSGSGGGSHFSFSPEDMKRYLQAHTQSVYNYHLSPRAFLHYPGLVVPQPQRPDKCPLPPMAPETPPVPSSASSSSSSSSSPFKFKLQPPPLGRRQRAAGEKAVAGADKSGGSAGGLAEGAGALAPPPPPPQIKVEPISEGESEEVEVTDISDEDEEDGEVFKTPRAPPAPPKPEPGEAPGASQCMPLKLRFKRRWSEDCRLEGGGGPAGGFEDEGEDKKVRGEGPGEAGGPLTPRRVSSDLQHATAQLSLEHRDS
The note with it: protein: recombinant; tags: N-terminal GST; dsDNA, one strand shown. Summed up: as §1

Assay [12] has as its target T7, ETV3L (Homo sapiens, UniProt Q6ZN32 1-361).
T7 sequence: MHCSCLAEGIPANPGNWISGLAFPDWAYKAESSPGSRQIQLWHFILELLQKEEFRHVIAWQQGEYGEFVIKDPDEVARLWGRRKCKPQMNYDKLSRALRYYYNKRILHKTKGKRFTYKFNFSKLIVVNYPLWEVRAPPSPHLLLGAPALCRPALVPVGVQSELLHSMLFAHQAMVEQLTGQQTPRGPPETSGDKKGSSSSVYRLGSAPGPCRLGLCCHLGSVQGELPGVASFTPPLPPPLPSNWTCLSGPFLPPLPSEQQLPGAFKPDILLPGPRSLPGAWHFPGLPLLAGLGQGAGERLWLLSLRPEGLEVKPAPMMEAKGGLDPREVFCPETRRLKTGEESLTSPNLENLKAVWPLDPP
The note with it: protein: recombinant; tags: N-terminal GST; dsDNA, one strand shown. In short, it runs like this: as §1

Assay [13] concerns the target T8, ETS2 (Homo sapiens, UniProt P15036 1-469).
T8 sequence: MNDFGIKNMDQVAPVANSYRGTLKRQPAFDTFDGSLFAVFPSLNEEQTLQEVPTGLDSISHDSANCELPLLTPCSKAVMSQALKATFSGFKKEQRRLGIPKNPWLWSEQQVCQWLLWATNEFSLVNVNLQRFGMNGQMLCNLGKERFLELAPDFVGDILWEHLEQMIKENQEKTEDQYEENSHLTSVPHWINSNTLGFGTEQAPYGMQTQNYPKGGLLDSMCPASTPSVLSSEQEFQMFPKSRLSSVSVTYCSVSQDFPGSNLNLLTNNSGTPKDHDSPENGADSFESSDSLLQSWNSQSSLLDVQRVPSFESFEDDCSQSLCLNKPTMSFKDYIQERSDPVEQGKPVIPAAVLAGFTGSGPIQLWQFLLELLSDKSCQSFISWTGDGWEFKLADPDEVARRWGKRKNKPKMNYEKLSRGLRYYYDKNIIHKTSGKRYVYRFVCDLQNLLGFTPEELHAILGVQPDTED
The following applies: protein: recombinant; tags: N-terminal GST; dsDNA, one strand shown. Summed up:
as §1

For assay [14], the target named is T9, SPDEF (Homo sapiens, UniProt O95238 1-335).
T9 sequence: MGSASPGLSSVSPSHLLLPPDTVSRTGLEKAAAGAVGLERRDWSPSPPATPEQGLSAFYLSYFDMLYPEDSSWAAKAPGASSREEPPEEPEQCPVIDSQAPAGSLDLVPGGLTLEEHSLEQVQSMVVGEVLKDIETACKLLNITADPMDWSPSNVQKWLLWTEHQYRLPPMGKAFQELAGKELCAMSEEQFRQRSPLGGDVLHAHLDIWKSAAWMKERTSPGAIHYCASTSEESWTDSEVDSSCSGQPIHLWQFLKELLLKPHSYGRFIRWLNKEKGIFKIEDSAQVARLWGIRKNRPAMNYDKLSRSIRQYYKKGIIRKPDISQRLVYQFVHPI
The following applies: protein: recombinant; tags: N-terminal GST; dsDNA, one strand shown. Summed up: as §1

For assay [15], the target named is T10, ETV7 (Homo sapiens, UniProt Q9Y603 1-341).
T10 sequence: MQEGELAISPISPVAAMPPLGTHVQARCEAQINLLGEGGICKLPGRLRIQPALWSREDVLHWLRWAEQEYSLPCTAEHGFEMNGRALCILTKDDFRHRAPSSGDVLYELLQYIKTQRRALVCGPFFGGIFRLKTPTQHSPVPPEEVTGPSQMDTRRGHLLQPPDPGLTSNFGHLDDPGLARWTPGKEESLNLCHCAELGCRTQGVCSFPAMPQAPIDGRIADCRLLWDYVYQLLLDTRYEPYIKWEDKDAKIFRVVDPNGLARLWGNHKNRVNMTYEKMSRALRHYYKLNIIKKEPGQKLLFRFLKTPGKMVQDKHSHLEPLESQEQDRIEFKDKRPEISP
The following applies: protein: recombinant; tags: N-terminal GST; dsDNA, one strand shown. Summed up: as §1

In assay [16] the target is T11, ELF5 (Homo sapiens, UniProt Q9UKW6-2 1-255).
T11 sequence: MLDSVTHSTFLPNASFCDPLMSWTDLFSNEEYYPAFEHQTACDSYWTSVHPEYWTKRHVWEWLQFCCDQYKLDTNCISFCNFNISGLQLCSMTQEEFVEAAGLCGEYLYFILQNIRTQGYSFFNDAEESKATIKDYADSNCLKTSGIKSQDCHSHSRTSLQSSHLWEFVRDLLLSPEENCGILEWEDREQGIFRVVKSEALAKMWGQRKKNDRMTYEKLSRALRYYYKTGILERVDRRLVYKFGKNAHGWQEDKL
The following applies: protein: recombinant; tags: N-terminal GST; dsDNA, one strand shown. Summed up: as §1

The target in assay [17] is T12, ETV3 (Homo sapiens, UniProt P41162-2 1-143).
T12 sequence: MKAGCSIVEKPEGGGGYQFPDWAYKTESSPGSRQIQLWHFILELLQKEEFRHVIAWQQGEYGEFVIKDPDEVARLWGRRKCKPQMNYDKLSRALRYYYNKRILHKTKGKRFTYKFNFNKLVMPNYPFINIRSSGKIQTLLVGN
The following applies: protein: recombinant; tags: N-terminal GST; dsDNA, one strand shown. In short, it runs like this: as §1

Assay [18] concerns the target ETV6 (Homo sapiens, UniProt P41212 1-452). The following applies: protein: recombinant; tags: N-terminal GST; dsDNA, one strand shown. In short, it runs like this:
as §1

Sequence of ETV1 (P50549 whole entry): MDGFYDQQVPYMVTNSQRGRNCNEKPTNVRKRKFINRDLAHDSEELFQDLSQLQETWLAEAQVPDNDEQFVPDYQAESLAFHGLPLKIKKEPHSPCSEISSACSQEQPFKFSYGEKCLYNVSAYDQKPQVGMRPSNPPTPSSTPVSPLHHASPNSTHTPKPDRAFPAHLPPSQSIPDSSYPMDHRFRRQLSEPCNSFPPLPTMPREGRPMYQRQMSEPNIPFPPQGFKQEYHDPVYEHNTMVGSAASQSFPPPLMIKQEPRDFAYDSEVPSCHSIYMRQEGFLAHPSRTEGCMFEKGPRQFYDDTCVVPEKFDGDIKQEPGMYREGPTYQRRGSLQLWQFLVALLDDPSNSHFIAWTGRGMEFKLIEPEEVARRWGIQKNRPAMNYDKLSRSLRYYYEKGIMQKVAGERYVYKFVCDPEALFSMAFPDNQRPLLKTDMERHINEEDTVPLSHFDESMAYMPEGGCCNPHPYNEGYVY
Sequence of HSF1 (Q00613 whole entry): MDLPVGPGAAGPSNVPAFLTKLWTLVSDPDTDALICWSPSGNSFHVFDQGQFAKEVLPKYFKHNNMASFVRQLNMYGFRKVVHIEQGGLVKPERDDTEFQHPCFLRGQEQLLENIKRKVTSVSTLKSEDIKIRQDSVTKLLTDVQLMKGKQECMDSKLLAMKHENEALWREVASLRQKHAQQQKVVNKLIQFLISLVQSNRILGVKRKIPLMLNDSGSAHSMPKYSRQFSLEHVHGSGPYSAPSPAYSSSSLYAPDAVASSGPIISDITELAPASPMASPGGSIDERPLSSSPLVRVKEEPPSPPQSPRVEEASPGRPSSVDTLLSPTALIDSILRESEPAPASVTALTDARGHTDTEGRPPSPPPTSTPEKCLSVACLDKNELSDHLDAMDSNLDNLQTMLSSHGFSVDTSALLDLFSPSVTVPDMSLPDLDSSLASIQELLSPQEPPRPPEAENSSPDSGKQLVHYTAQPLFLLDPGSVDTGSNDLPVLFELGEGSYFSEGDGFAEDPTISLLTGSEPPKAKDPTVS
Sequence of ETV6 (P41212 whole entry): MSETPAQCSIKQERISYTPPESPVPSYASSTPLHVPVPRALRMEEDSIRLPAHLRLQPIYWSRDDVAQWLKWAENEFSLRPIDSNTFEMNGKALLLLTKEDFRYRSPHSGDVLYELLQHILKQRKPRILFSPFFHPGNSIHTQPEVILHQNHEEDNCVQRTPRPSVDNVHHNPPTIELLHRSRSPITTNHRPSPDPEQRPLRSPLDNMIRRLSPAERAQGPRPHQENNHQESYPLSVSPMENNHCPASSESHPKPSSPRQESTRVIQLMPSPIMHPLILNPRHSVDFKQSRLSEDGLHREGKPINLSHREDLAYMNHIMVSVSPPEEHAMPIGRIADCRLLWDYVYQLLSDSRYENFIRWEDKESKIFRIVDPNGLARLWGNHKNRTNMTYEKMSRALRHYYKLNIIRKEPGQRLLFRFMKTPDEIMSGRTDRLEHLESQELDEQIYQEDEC
Sequence of CRX (O43186 whole entry): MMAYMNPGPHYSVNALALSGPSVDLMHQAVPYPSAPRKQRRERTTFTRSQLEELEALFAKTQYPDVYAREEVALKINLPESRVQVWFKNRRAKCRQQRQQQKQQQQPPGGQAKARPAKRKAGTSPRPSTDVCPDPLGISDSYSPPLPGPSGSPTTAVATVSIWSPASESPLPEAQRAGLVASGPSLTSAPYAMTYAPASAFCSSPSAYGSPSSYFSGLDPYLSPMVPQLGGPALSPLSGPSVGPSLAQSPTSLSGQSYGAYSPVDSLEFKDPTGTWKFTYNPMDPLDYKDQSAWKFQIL
Sequence of ELF4 (Q99607 whole entry): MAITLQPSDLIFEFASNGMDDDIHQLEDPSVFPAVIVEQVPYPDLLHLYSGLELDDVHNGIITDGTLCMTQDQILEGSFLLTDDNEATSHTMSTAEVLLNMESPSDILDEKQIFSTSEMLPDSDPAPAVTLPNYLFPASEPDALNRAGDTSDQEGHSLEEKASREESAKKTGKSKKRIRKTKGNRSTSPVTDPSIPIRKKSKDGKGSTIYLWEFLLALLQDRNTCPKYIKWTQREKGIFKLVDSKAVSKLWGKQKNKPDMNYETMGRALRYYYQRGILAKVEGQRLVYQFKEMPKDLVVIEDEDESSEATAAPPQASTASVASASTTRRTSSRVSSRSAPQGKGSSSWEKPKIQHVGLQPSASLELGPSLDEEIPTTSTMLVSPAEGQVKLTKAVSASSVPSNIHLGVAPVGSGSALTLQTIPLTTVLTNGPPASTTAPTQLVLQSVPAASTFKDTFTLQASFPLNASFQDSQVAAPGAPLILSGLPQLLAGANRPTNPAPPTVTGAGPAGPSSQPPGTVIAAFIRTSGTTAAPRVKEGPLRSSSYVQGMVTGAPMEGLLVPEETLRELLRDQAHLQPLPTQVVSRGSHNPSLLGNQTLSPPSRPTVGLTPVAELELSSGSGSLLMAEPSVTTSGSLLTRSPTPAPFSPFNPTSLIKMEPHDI
Sequence of ETV5 (P41161 whole entry): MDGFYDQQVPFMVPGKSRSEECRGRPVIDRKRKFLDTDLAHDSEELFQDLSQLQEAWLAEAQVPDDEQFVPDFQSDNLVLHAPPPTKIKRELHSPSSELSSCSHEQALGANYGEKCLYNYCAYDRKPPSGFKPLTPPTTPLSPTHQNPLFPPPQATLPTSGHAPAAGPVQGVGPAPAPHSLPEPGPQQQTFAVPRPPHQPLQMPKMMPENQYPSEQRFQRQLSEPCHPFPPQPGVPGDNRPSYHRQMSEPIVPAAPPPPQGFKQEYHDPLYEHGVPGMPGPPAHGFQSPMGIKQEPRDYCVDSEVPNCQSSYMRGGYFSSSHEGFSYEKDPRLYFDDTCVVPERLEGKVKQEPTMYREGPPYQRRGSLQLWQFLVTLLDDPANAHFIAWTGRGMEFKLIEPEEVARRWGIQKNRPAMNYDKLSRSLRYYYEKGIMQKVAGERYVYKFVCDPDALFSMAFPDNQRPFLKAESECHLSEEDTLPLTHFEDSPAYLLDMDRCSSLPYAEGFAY

In the case of CTCTTT, the binding signal was 1.47 fold enrichment (6-mer frequency, TF over GST control) in [1]; 1.42 fold enrichment (6-mer frequency, TF over GST control) in [2]; 1.4 fold enrichment (6-mer frequency, TF over GST control) in [3]; 1.35 fold enrichment (6-mer frequency, TF over GST control) in assay [4]; 1.44 fold enrichment (6-mer frequency, TF over GST control) in assay [5]; 1.31 fold enrichment (6-mer frequency, TF over GST control) in [6]. The binding signal in assay [7] is 1.58 fold enrichment (6-mer frequency, TF over GST control); in [8] it was 1.4 fold enrichment (6-mer frequency, TF over GST control); in [9] it was 1.53 fold enrichment (6-mer frequency, TF over GST control); in assay [10], 1.44 fold enrichment (6-mer frequency, TF over GST control); in assay [11], 1.39 fold enrichment (6-mer frequency, TF over GST control); in assay [12] it was 1.53 fold enrichment (6-mer frequency, TF over GST control). Besides, the binding signal in assay [13] was 1.41 fold enrichment (6-mer frequency, TF over GST control); in assay [14] it was 1.53 fold enrichment (6-mer frequency, TF over GST control); in assay [15], 1.5 fold enrichment (6-mer frequency, TF over GST control); in [16], 1.42 fold enrichment (6-mer frequency, TF over GST control); in assay [17], 1.53 fold enrichment (6-mer frequency, TF over GST control); in assay [18], 1.4 fold enrichment (6-mer frequency, TF over GST control).
